PubChem BioAssay (EPA / NIEHS)
Calls of active or inactive are those of the source. How the source made its calls: active means hit-call score of the fitted dose curve at least 0.9, where 1 is the maximum; inactive means score below 0.9.

Columns and labels:
Conditions in all cases: mRNA level, 48 h; actives raise or lower the signal
[1] = read-out: Forkhead box O1 (FOXO1), FOXO1 (gene 2308); experiment: LTEA_HepaRG_FOXO1: Life Technologies and Expression Analysis (LTEA) Assay for Forkhead box O1 (FOXO1) using HepaRG (AID 2283456)
How it was run: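 HepaRG, 48 h exposure, 8-pt half-log series from 100 uM in 0.5% DMSO, duplicates; Fluidigm qRT-PCR mRNA, housekeeping-normalised; bidirectional fit vs DMSO baseline.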

[2] = read-out: growth arrest and DNA damage 45 (GADD45A), GADD45A (gene 1647); experiment: LTEA_HepaRG_GADD45A: Life Technologies and Expression Analysis (LTEA) Assay for growth arrest and DNA damage 45 (GADD45A) using HepaRG (AID 2283458)
How it was run: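 HepaRG, 48 h exposure, 8 conc. (top 100 uM, half-log steps), 0.5% DMSO vehicle, duplicates. Read-out: qRT-PCR mRNA level, housekeeping-normalized (ACTB/GAPDH/POLR2A). Curves fit bidirectionally vs DMSO baseline.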

[3] = read-out: Forkhead box O3 (FOXO3), FOXO3 (gene 2309); experiment: LTEA_HepaRG_FOXO3: Life Technologies and Expression Analysis (LTEA) Assay for Forkhead box O3 (FOXO3) using HepaRG (AID 2283459)
How it was run: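 qRT-PCR readout of FOXO3 transcript, normalized to three housekeeping genes (ACTB, GAPDH, POLR2A); gain or loss fitted against 0.5% DMSO vehicle. HepaRG cells, 48 h chemical exposure, 8-point half-log series, top 100 uM.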

[4] = read-out: ABC Transporter (ABCB1), ABCB1 (gene 5243); experiment: LTEA_HepaRG_ABCB1: Life Technologies and Expression Analysis (LTEA) Assay for ABC Transporter (ABCB1) using HepaRG (AID 2283460)
How it was run: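 HepaRG, 48 h exposure, 8-pt half-log series from 100 uM, 0.5% DMSO vehicle, duplicates. Readout: ABCB1 transcript by Fluidigm TaqMan qRT-PCR, housekeeping-normalized; bidirectional curve fit vs DMSO baseline.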

[5] = read-out: growth arrest and DNA damage 45 (GADD45B), GADD45B (gene 4616); experiment: LTEA_HepaRG_GADD45B: Life Technologies and Expression Analysis (LTEA) Assay for growth arrest and DNA damage 45 (GADD45B) using HepaRG (AID 2283461)
How it was run: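 HepaRG, ~100,000 cells/well, 48 h plating; serum-free induction medium; cpd 100 uM top, half-log x8, 0.5% DMSO, duplicate, 48 h; lysis in RLT, RNA isolation, qRT-PCR; norm ACTB/GAPDH/POLR2A; bidirectional fit vs DMSO.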

[6] = read-out: ABC Transporter (ABCC3), ABCC3 (gene 8714); experiment: LTEA_HepaRG_ABCC3: Life Technologies and Expression Analysis (LTEA) Assay for ABC Transporter (ABCC3) using HepaRG (AID 2283462)
How it was run: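 Human HepaRG, 48 h dosing, 8-pt half-log series from 100 uM, 0.5% DMSO vehicle, duplicates. ABCC3 mRNA by TaqMan qRT-PCR, housekeeping-normalized; bidirectional curve fit vs DMSO.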

[7] = read-out: ABC Transporter (ABCC2), ABCC2 (gene 1244); experiment: LTEA_HepaRG_ABCC2: Life Technologies and Expression Analysis (LTEA) Assay for ABC Transporter (ABCC2) using HepaRG (AID 2283464)
How it was run: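 HepaRG, 48 h post-plating; serum-free induction medium; cpd 8-pt, 100 uM top, half-log, 0.5% DMSO, duplicate, 48 h. Readout: ABCC2 mRNA by qRT-PCR, norm. ACTB/GAPDH/POLR2A. Bidirectional fit vs DMSO baseline.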

[8] = read-out: Broad substrate specificity ATP-binding cassette transporter ABCG2 (Homo sapiens) (UniProt Q9UNQ0); experiment: LTEA_HepaRG_ABCG2: Life Technologies and Expression Analysis (LTEA) Assay for ABC Transporter (ABCG2) using HepaRG (AID 2283465)
How it was run: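 HepaRG, 48 h exposure, 8-pt half-log series from 100 uM, 0.5% DMSO vehicle, duplicates. Readout: ABCG2 transcript by qRT-PCR (Fluidigm array), housekeeping-normalized; bidirectional curve fit relative to DMSO baseline.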

[9] = read-out: ATP-citrate lyase (ACLY), ACLY (gene 47); experiment: LTEA_HepaRG_ACLY: Life Technologies and Expression Analysis (LTEA) Assay for ATP-citrate lyase (ACLY) using HepaRG (AID 2283466)
How it was run: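 qRT-PCR readout of ACLY transcript after 48 h chemical treatment of HepaRG cells; expression normalized to three housekeeping genes. Eight-point half-log series, highest 100 uM, 0.5% DMSO vehicle. Gain or loss fitted against DMSO baseline.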

[10] = read-out: Peroxisomal acyl-coenzyme A oxidase 1 (ACOX1) gene, ACOX1 (gene 51); experiment: LTEA_HepaRG_ACOX1: Life Technologies and Expression Analysis (LTEA) Assay for Peroxisomal acyl-coenzyme A oxidase 1 (ACOX1) gene using HepaRG (AID 2283467)
How it was run: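 HepaRG, 48 h chemical exposure, 8-pt half-log series from 100 uM top, 0.5% DMSO vehicle, duplicates. Readout: ACOX1 mRNA by Fluidigm qRT-PCR, housekeeping-normalized; bidirectional fit vs DMSO baseline.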

[11] = read-out: Alkaline Phosphatase, Placental (ALPP) gene, ALPP (gene 250); experiment: LTEA_HepaRG_ALPP: Life Technologies and Expression Analysis (LTEA) Assay for Alkaline Phosphatase, Placental (ALPP) gene using HepaRG (AID 2283468);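 on AC50: differentiated human HepaRG liver cells in serum-free induction medium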
How it was run: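 HepaRG, 48 h plating then 48 h dosing, serum-free induction medium, 0.5% DMSO. 8 conc, half-log, max 100 uM, duplicates. Endpoint: ALPP transcript by qRT-PCR, housekeeping-normalized; gain or loss fitted vs DMSO.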

[12] = read-out: Bcl-2 (BAD) gene, BAD (gene 572); experiment: LTEA_HepaRG_BAD: Life Technologies and Expression Analysis (LTEA) Assay for Bcl-2 (BAD) gene using HepaRG (AID 2283469)
How it was run: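 HepaRG, 48 h exposure, 8-pt half-log curve from 100 uM in 0.5% DMSO, duplicates. Readout: TaqMan qRT-PCR for BAD mRNA, housekeeping-normalised (ACTB/GAPDH/POLR2A); gain or loss fitted against DMSO baseline.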

[13] = read-out: Bcl-2 (BAX) gene, BAX (gene 581); experiment: LTEA_HepaRG_BAX: Life Technologies and Expression Analysis (LTEA) Assay for Bcl-2 (BAX) gene using HepaRG (AID 2283470)
How it was run: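 qRT-PCR read-out of BAX mRNA, normalized to three housekeeping genes, after 48 h chemical exposure of human HepaRG cells in serum-free induction medium; eight-point half-log series, top 100 uM, 0.5% DMSO vehicle; bidirectional fit versus DMSO.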

[14] = read-out: adenosine kinase (ADK) gene, ADK (gene 132); experiment: LTEA_HepaRG_ADK: Life Technologies and Expression Analysis (LTEA) Assay for adenosine kinase (ADK) gene using HepaRG (AID 2283471)
How it was run: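 Differentiated HepaRG cells dosed 48 h in serum-free induction medium, 0.5% DMSO vehicle, eight half-log concentrations from 100 uM, in duplicate. ADK mRNA by TaqMan qRT-PCR normalised to ACTB, GAPDH, POLR2A; bidirectional fit versus DMSO.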

[15] = read-out: Alpha-fetoprotein (AFP) gene, AFP (gene 174); experiment: LTEA_HepaRG_AFP: Life Technologies and Expression Analysis (LTEA) Assay for Alpha-fetoprotein (AFP) gene using HepaRG (AID 2283472)
How it was run: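 qRT-PCR (Fluidigm TaqMan) readout of AFP transcript, normalized to three housekeeping genes, fitted bidirectionally against 0.5% DMSO baseline. HepaRG cells received chemicals for 48 h in serum-free induction medium, top concentration 100 uM, half-log steps.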

BCL2L11 (gene 10018) = experiment: LTEA_HepaRG_BCL2L11: Life Technologies and Expression Analysis (LTEA) Assay for Bcl-2 (BCL2L11) gene using HepaRG (AID 2283473)
How it was run: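 Read-out is BCL2L11 transcript level by qRT-PCR, normalized to three housekeeping genes and fitted bidirectionally against 0.5% DMSO vehicle. HepaRG cells received chemicals for 48 h in serum-free induction medium, 100 uM down in half-log dilutions.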

[16] = read-out: Apolipoprotein A-V (APOA5) gene, APOA5 (gene 116519); experiment: LTEA_HepaRG_APOA5: Life Technologies and Expression Analysis (LTEA) Assay for Apolipoprotein A-V (APOA5) gene using HepaRG (AID 2283474)
How it was run: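 Readout is APOA5 transcript level by qRT-PCR on Fluidigm dynamic arrays, normalized to three housekeeping genes. HepaRG cultures received chemicals for 48 h at up to 100 uM (half-log steps, 0.5% DMSO), with gain or loss scored relative to DMSO.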

[17] = read-out: Apoptosis regulator Bcl-2 (Homo sapiens) (UniProt P10415); experiment: LTEA_HepaRG_BCL2: Life Technologies and Expression Analysis (LTEA) Assay for Bcl-2 gene using HepaRG (AID 2283475)
How it was run: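 qRT-PCR read-out (Fluidigm TaqMan) of BCL2 transcript, normalised to three housekeeping genes, after 48 h chemical exposure of HepaRG cells; 8-point half-log series, top 100 uM, 0.5% DMSO vehicle. Gain or loss of signal fitted relative to DMSO baseline.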

Sequence of Broad substrate specificity ATP-binding cassette transporter ABCG2 (Homo sapiens) (Q9UNQ0 whole entry, looked up): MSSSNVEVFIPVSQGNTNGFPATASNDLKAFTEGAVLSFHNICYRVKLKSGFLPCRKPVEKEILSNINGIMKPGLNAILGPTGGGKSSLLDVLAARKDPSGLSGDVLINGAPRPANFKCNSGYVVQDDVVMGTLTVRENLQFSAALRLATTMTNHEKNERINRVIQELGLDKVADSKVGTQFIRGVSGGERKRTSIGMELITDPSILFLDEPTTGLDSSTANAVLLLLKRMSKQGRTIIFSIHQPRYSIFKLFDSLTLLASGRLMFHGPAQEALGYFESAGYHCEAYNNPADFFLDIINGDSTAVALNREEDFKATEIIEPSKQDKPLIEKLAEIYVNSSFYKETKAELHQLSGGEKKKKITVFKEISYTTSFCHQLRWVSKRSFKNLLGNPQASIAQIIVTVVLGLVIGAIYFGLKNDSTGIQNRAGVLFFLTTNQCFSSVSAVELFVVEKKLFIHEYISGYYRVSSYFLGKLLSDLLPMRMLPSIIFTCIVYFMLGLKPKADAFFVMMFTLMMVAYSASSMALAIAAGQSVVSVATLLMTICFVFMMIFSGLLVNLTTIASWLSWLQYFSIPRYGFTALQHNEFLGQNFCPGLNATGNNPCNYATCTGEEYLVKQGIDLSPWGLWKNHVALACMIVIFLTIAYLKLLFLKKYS
Sequence of Apoptosis regulator Bcl-2 (Homo sapiens) (P10415 whole entry, looked up): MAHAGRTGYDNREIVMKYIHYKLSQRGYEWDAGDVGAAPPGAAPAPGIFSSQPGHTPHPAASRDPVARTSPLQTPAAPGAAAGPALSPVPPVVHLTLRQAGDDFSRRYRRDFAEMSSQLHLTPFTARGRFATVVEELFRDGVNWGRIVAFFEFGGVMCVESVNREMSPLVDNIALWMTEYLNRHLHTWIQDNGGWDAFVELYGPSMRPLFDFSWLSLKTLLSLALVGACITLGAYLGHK

## CCCCOC(=O)c1ccccc1C(=O)OCCCC
[1]
  outcome: inactive
[2]
  outcome: inactive
[3]
  outcome: inactive
[4]
  outcome: inactive
[5]
  outcome: inactive
[6]
  outcome: inactive
[7]
  outcome: inactive
[8]
  outcome: inactive
[9]
  outcome: inactive
[10]
  outcome: inactive
[11]
  outcome: inactive
[12]
  outcome: inactive
[13]
  outcome: inactive
[14]
  outcome: inactive
[15]
  outcome: inactive
BCL2L11 (gene 10018)
  outcome: inactive
[16]
  outcome: inactive
[17]
  outcome: inactive

## N#Cc1cc(Br)c(O)c(Br)c1
[1]
  AC50: 40 µM (active)
[2]
  AC50: 72.5 µM (active)
[3]
  AC50: 13.7 µM (active)
[4]
  AC50: 12.1 µM (active)
[5]
  AC50: 27.1 µM (active)
[6]
  AC50: 9.48 µM (active)
[7]
  AC50: 14 µM (active)
[8]
  AC50: 10.2 µM (active)
[9]
  AC50: 23.5 µM (active)
[10]
  AC50: 11.1 µM (active)
[11]
  AC50: 8.91 µM (active)
[12]
  outcome: inactive
[13]
  outcome: inactive
[15]
  AC50: 13.9 µM (active)
BCL2L11 (gene 10018)
  AC50: 10.4 µM (active)
[16]
  AC50: 21.2 µM (active)
[17]
  AC50: 10 µM (active)

## CCOC(=O)C(Cl)Cc1cc(-n2nc(C)n(C(F)F)c2=O)c(F)cc1Cl (stereo not drawn)
[1]
  outcome: inactive
[2]
  outcome: inactive
[3]
  outcome: inactive
[4]
  AC50: 50 µM (active)
[5]
  outcome: inactive
[6]
  outcome: inactive
[7]
  outcome: inactive
[8]
  outcome: inactive
[9]
  outcome: inactive
[10]
  outcome: inactive
[11]
  outcome: inactive
[12]
  outcome: inactive
[13]
  outcome: inactive
[15]
  outcome: inactive
BCL2L11 (gene 10018)
  outcome: inactive
[16]
  outcome: inactive
[17]
  outcome: inactive

## C=CCC1=C(C)[C@@H](OC(=O)[C@@H]2[C@@H](C=C(C)C)C2(C)C)CC1=O
[1]
  outcome: inactive
[2]
  outcome: inactive
[3]
  outcome: inactive
[4]
  AC50: 0.086 µM (active)
[5]
  outcome: inactive
[6]
  AC50: 74.2 µM (active)
[7]
  outcome: inactive
[8]
  outcome: inactive
[9]
  outcome: inactive
[10]
  outcome: inactive
[11]
  AC50: 81.2 µM (active)
[12]
  outcome: inactive
[13]
  outcome: inactive
[15]
  AC50: 50 µM (active)
BCL2L11 (gene 10018)
  outcome: inactive
[16]
  outcome: inactive
[17]
  outcome: inactive

## CCOP(=S)(OCC)SCn1c(=O)oc2cc(Cl)ccc21
[1]
  outcome: inactive
[2]
  outcome: inactive
[3]
  outcome: inactive
[4]
  outcome: inactive
[5]
  outcome: inactive
[6]
  outcome: inactive
[7]
  outcome: inactive
[8]
  outcome: inactive
[9]
  outcome: inactive
[10]
  outcome: inactive
[11]
  outcome: inactive
[12]
  outcome: inactive
[13]
  outcome: inactive
[15]
  outcome: inactive
BCL2L11 (gene 10018)
  outcome: inactive
[16]
  outcome: inactive
[17]
  outcome: inactive

## N#Cc1nn(-c2c(Cl)cc(C(F)(F)F)cc2Cl)c(N)c1S(=O)C(F)(F)F (stereo not drawn)
[1]
  AC50: 87.4 µM (active)
[2]
  AC50: 74.2 µM (active)
[3]
  outcome: inactive
[4]
  AC50: 11.4 µM (active)
[5]
  AC50: 90.7 µM (active)
[6]
  outcome: inactive
[7]
  outcome: inactive
[8]
  AC50: 23.5 µM (active)
[9]
  outcome: inactive
[10]
  AC50: 50.2 µM (active)
[11]
  AC50: 11.5 µM (active)
[12]
  outcome: inactive
[13]
  AC50: 32.6 µM (active)
[15]
  AC50: 15.9 µM (active)
BCL2L11 (gene 10018)
  outcome: inactive
[16]
  AC50: 54.4 µM (active)
[17]
  AC50: 34.6 µM (active)
